The term AC50 denotes the concentration at which the activity in the assay is half-maximal.

This is an account of results in PubChem BioAssay (EPA / NIEHS).

Activity calls are given as the source filed them. How the source made its calls: active means hit-call score of the fitted dose curve at least 0.9, where 1 is the maximum; inactive means score below 0.9.

Holding throughout (conditions): mRNA level, 48 h; actives raise or lower the signal
Read-out in test [1]: matrix metalloproteinase-10 (MMP10), MMP10 (gene 4319)
In words: LTEA_HepaRG_MMP10: Life Technologies and Expression Analysis (LTEA) Assay for matrix metalloproteinase-10 (MMP10) using HepaRG (AID 2283517). In a few lines: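 In differentiated HepaRG cultures kept in 0.5% DMSO, test chemicals act for 48 h over an eight-point range with a top dose of 100 uM. Expression is then quantified by TaqMan RT-PCR against ACTB, GAPDH and POLR2A.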

Read-out in test [2]: MYC, MYC (gene 4609)
Briefly: LTEA_HepaRG_MYC: Life Technologies and Expression Analysis (LTEA) Assay for MYC using HepaRG (AID 2283518). The method, boiled down:
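qRT-PCR read-out of MYC transcript (Fluidigm TaqMan, housekeeping-normalized) after 48 h chemical exposure of HepaRG cells; eight concentrations, top 100 uM, half-log steps. Bidirectional curve fitting against 0.5% DMSO vehicle baseline.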

Read-out in test [3]: matrix metalloproteinase-3 (MMP3), MMP3 (gene 4314)
Briefly: LTEA_HepaRG_MMP3: Life Technologies and Expression Analysis (LTEA) Assay for matrix metalloproteinase-3 (MMP3) using HepaRG (AID 2283519). In a few lines:
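Human liver HepaRG cultures received chemicals (top concentration 100 uM, 0.5% DMSO) for 48 h in duplicate. MMP3 mRNA induction or loss was then assessed via TaqMan qRT-PCR with housekeeping-gene normalisation.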

Read-out in test [4]: Paternally Expressed 10 (PEG10), PEG10 (gene 23089)
Briefly: LTEA_HepaRG_PEG10: Life Technologies and Expression Analysis (LTEA) Assay for Paternally Expressed 10 (PEG10) using HepaRG (AID 2283520).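 On AC50: PEG10 transcript by qRT-PCR normalised to ACTB GAPDH and POLR2A.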 The method, boiled down:
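PEG10 transcript measured by Fluidigm qRT-PCR, normalized to three housekeeping genes, in HepaRG cells treated 48 h (highest 100 uM, half-log steps, 0.5% DMSO vehicle). Cells plated 48 h before switching to serum-free induction medium.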

Read-out in test [5]: Protein phosphatase 2A (PPP2R4), PTPA (gene 5524)
Briefly: LTEA_HepaRG_PPP2R4: Life Technologies and Expression Analysis (LTEA) Assay for Protein phosphatase 2A (PPP2R4) using HepaRG (AID 2283522). The method, boiled down: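 Expression was quantified by Fluidigm qRT-PCR normalised to three housekeeping genes after 48 h treatment. Human HepaRG cells received an 8-point series from 100 µM downward by half-logs, in duplicate with 0.5% DMSO vehicle and 1 mM phenobarbital as induction control.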

Read-out in test [6]: Phosphatase and tensin (PTEN), PTEN (gene 5728)
Briefly: LTEA_HepaRG_PTEN: Life Technologies and Expression Analysis (LTEA) Assay for Phosphatase and tensin (PTEN) using HepaRG (AID 2283523). The method, boiled down:
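Expression of PTEN is quantified in the human liver line HepaRG following two days of dosing (top concentration 100 uM, half-log dilutions, 0.5% DMSO). Values derive from bidirectional curve fitting relative to DMSO controls.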

Read-out in test [7]: solute carrier (SLC22A1), SLC22A1 (gene 6580)
In words: LTEA_HepaRG_SLC22A1: Life Technologies and Expression Analysis (LTEA) Assay for solute carrier (SLC22A1) using HepaRG (AID 2283524).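 On AC50: TaqMan qRT-PCR normalized to ACTB GAPDH and POLR2A housekeeping genes.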 In a few lines: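 Transcript induction or suppression of SLC22A1 in human HepaRG cultures is scored after 48 h chemical treatment, with DMSO (0.5%) as baseline for bidirectional fitting. Concentrations span eight half-log points topping at 100 uM.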

Read-out in test [8]: Pyruvate Dehydrogenase Kinase 4 (PDK4), PDK4 (gene 5166)
Briefly: LTEA_HepaRG_PDK4: Life Technologies and Expression Analysis (LTEA) Assay for Pyruvate Dehydrogenase Kinase 4 (PDK4) using HepaRG (AID 2283525). The method, boiled down:
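Eight-point, half-log concentration series (max 100 uM, 0.5% DMSO) applied to differentiated HepaRG cells for 48 h in duplicate. Endpoint: PDK4 mRNA induction or repression by qRT-PCR against DMSO baseline.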

Read-out in test [9]: NAD(P)H dehydrogenase [quinone] 1 (NQO1), NQO1 (gene 1728)
Briefly: LTEA_HepaRG_NQO1: Life Technologies and Expression Analysis (LTEA) Assay for NAD(P)H dehydrogenase [quinone] 1 (NQO1) using HepaRG (AID 2283526). In a few lines:
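NQO1 transcript induction or loss measured by TaqMan qRT-PCR, referenced to three housekeeping genes and fitted bidirectionally against 0.5% DMSO. HepaRG cultures exposed 48 h, duplicate, eight-point half-log series, top 100 uM.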

Read-out in test [10]: Nuclear factor erythroid 2-related factor 2 (Homo sapiens) (UniProt Q16236)
In words: LTEA_HepaRG_NFE2L2: Life Technologies and Expression Analysis (LTEA) Assay for Nuclear factor erythroid 2-related factor 2 (NFE2L2) Transcription Factor using HepaRG (AID 2283527).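 On outcome: TaqMan qRT-PCR transcript level normalised to ACTB GAPDH and POLR2A housekeeping genes.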 In a few lines:
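Human liver HepaRG line treated in duplicate for 48 h with an eight-point series topping at 100 uM. Gene expression of NFE2L2 by qRT-PCR, bidirectionally fitted against the vehicle control.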

Read-out in test [11]: succinate dehydrogenase complex iron sulfur subunit B (SDHB), SDHB (gene 6390)
Briefly: LTEA_HepaRG_SDHB: Life Technologies and Expression Analysis (LTEA) Assay for succinate dehydrogenase complex iron sulfur subunit B (SDHB) using HepaRG (AID 2283528). In a few lines:
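HepaRG cells (~100,000/well, plated 48 h) exposed in duplicate for 48 h in serum-free induction medium to 8-point half-log series from 100 uM in 0.5% DMSO; mRNA by qRT-PCR normalised to ACTB, GAPDH, POLR2A; bidirectional fit versus DMSO.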

Read-out in test [12]: Signal transducer and activator of transcription 3 (Homo sapiens) (UniProt P40763)
Briefly: LTEA_HepaRG_STAT3: Life Technologies and Expression Analysis (LTEA) Assay for Signal transducer and activator of transcription (STAT3) using HepaRG (AID 2283529). The method, boiled down:
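In this transcriptional endpoint, HepaRG cultures receive test chemicals at up to 100 uM for 48 h, tested in duplicate. STAT3 mRNA is normalized to ACTB, GAPDH and POLR2A.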

Read-out in test [13]: solute carrier (SLCO1B1), SLCO1B1 (gene 10599)
In words: LTEA_HepaRG_SLCO1B1: Life Technologies and Expression Analysis (LTEA) Assay for solute carrier (SLCO1B1) using HepaRG (AID 2283530). The method, boiled down:
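SLCO1B1 transcript read by qRT-PCR (Fluidigm arrays), normalized to three housekeeping genes, after 48 h chemical exposure of HepaRG cells; bidirectional concentration-response fitting versus 0.5% DMSO baseline. Eight-point half-log series, maximum 100 uM.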

Read-out in test [14]: sulfotransferase 2A1 (SULT2A1), SULT2A1 (gene 6822)
Briefly: LTEA_HepaRG_SULT2A1: Life Technologies and Expression Analysis (LTEA) Assay for sulfotransferase 2A1 (SULT2A1) using HepaRG (AID 2283531). The method, boiled down:
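HepaRG, 48 h chemical exposure, 8-pt half-log curve from 100 uM in 0.5% DMSO, duplicates. Readout: TaqMan qRT-PCR of SULT2A1 mRNA, housekeeping-normalized. Bidirectional fit vs DMSO baseline.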

Read-out in test [15]: Transforming Growth Factor (TGFA), TGFA (gene 7039)
In words: LTEA_HepaRG_TGFA: Life Technologies and Expression Analysis (LTEA) Assay for Transforming Growth Factor (TGFA) using HepaRG (AID 2283532). In a few lines: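 Gene expression of TGFA was quantified by qRT-PCR after human HepaRG cells were treated for 48 h with test chemicals (eight concentrations, highest 100 uM, 0.5% DMSO). Activity in either direction was fitted relative to DMSO.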

Read-out in test [16]: Transforming Growth Factor (TGFB1), TGFB1 (gene 7040)
Briefly: LTEA_HepaRG_TGFB1: Life Technologies and Expression Analysis (LTEA) Assay for Transforming Growth Factor (TGFB1) Transporter using HepaRG (AID 2283533). The method, boiled down: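 qRT-PCR readout of TGFB1 transcript in HepaRG lysates, normalized to three housekeeping genes; gain or loss of signal fitted relative to 0.5% DMSO vehicle. Exposure: 48 h, 8-point curve from 100 uM, duplicate wells.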

Read-out in test [17]: TIMP1, TIMP1 (gene 7076)
In words: LTEA_HepaRG_TIMP1: Life Technologies and Expression Analysis (LTEA) Assay for TIMP1 using HepaRG (AID 2283534).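 Further: TaqMan qRT-PCR signal normalized to ACTB GAPDH and POLR2A housekeeping genes.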 In a few lines:
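HepaRG, 48 h exposure, 8-pt half-log series from 100 uM in 0.5% DMSO, duplicates; TIMP1 transcript by Fluidigm qRT-PCR, housekeeping-normalized; bidirectional curve fit vs DMSO baseline.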

Read-out in test [18]: Tumor necrosis factor receptor 1 (TNFRSF1A), TNFRSF1A (gene 7132)
In words: LTEA_HepaRG_TNFRSF1A: Life Technologies and Expression Analysis (LTEA) Assay for Tumor necrosis factor receptor 1 (TNFRSF1A) using HepaRG (AID 2283535). In a few lines:
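HepaRG, 48 h plating then 48 h chemical exposure, serum-free induction media; 8-pt CRC from 100 uM, half-log, 0.5% DMSO vehicle, duplicates. Readout: TaqMan qRT-PCR (Fluidigm), housekeeping-gene normalized; bidirectional fit vs DMSO.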

Read-out in test [19]: Thyroid Hormone Responsive (THRSP), THRSP (gene 7069)
In words: LTEA_HepaRG_THRSP: Life Technologies and Expression Analysis (LTEA) Assay for Thyroid Hormone Responsive (THRSP) using HepaRG (AID 2283536). The method, boiled down: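 Cell model: human HepaRG, approx. 100,000 cells/well, 0.5% DMSO vehicle. Exposure lasts 48 h; phenobarbital 1 mM serves as induction positive control. Gene expression is measured by qRT-PCR against three endogenous control genes.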

Read-out in test [20]: Nuclear factor NF-kappa-B p105 subunit (Homo sapiens) (UniProt P19838)
Briefly: LTEA_HepaRG_NFKB1: Life Technologies and Expression Analysis (LTEA) Assay for Nuclear Factor Kappa B Subunit 1 (NFKB1) using HepaRG (AID 2283521).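 Further: TaqMan qRT-PCR transcript normalised to ACTB GAPDH and POLR2A housekeeping genes.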 In a few lines: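 Differentiated human HepaRG cells in serum-free induction medium with 0.5% DMSO were exposed for 48 h to eight half-log concentrations, top 100 uM, in duplicate. NFKB1 mRNA measured by Fluidigm TaqMan qRT-PCR, normalised to ACTB, GAPDH and POLR2A; bidirectional fit versus DMSO.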

Chain of Signal transducer and activator of transcription 3 (Homo sapiens) (P40763 whole entry, looked up): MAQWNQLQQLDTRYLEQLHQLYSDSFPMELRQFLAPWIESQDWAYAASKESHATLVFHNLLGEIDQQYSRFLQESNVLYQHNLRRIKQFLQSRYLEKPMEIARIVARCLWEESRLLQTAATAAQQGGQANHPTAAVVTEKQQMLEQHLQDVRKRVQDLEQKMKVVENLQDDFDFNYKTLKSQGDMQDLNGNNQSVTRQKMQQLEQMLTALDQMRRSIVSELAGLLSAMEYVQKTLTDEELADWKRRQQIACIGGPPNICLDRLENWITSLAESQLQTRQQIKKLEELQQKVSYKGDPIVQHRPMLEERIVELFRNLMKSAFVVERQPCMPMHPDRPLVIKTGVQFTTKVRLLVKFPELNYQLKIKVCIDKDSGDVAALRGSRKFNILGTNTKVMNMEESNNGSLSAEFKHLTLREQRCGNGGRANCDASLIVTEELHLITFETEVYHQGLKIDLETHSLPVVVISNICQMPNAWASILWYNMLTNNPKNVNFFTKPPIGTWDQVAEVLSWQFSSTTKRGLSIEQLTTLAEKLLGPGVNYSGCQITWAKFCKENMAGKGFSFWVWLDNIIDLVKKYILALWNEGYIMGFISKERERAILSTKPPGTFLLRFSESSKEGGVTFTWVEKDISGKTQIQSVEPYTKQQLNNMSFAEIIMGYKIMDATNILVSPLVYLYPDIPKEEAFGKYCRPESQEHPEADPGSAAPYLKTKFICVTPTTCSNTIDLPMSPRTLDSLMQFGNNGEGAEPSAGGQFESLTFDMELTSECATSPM
Chain of Nuclear factor erythroid 2-related factor 2 (Homo sapiens) (Q16236 whole entry, looked up): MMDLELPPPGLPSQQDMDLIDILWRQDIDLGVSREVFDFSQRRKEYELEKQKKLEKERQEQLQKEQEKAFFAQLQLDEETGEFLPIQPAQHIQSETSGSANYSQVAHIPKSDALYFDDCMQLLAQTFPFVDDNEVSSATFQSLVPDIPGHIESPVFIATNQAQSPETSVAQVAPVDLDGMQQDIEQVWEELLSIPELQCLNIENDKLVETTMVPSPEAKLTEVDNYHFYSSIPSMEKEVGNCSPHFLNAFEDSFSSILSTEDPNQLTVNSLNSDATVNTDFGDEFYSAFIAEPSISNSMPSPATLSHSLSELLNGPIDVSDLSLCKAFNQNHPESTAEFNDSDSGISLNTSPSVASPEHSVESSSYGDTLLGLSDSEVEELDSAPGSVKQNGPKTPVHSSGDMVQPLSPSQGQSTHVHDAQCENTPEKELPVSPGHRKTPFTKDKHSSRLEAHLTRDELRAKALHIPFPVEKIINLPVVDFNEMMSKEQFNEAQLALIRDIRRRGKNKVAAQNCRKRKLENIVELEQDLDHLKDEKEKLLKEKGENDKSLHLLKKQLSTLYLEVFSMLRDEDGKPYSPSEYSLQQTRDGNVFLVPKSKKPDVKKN
Chain of Nuclear factor NF-kappa-B p105 subunit (Homo sapiens) (P19838 whole entry, looked up): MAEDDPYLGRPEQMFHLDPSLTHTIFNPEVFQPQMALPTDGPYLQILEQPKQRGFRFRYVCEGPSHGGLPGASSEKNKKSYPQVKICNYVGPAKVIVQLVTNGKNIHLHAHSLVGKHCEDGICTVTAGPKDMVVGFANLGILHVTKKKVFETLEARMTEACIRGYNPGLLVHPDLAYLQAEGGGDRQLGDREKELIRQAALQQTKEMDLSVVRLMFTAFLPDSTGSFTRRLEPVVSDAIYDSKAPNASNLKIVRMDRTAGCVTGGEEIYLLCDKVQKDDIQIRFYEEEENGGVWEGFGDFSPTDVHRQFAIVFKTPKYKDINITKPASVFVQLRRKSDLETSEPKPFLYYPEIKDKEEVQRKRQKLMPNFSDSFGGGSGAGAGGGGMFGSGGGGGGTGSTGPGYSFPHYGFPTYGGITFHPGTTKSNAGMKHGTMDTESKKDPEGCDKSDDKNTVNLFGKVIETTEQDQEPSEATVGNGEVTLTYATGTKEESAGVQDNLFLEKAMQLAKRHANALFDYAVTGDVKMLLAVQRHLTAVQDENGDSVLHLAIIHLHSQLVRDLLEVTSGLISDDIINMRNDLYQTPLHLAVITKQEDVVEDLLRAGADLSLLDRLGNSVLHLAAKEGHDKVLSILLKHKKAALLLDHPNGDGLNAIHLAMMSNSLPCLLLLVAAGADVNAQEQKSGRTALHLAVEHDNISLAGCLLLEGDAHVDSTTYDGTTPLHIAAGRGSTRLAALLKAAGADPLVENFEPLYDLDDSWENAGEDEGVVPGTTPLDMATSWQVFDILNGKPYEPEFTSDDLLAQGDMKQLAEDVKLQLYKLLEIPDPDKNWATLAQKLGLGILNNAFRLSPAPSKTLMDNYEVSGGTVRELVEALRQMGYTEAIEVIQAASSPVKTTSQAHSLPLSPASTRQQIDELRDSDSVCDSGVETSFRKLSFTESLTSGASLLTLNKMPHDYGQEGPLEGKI

For `NCCO`, the molecule was called inactive in [1], in test [2], in [3], in test [4], in [5] and in [6]. Also, the outcome in [7], in test [8], in [9], in test [10], in test [11] and in test [12] was inactive. Moreover, the result in [13], in test [14], in [15], in test [16], in [17] and in test [18] was inactive. The result in test [19] was inactive.

For the molecule `NS(=O)(=O)c1cc2c(cc1Cl)NCNS2(=O)=O`, the molecule was classed as inactive in [1], in test [2], in test [3], in [4], in [5] and in test [6]. For the same molecule, the molecule was classed as inactive in [7], in test [8], in [9], in test [10], in test [11] and in test [12]. Besides, the call in [13], in test [14], in test [15], in test [16], in test [17] and in test [18] was inactive. Besides, in test [19], the result was inactive.

For the molecule `FC(F)(F)C(F)(F)C(F)(F)C(F)(F)C(F)(F)C(F)(F)CCI`, the call in [1], in test [2], in [3], in test [4], in [5] and in [6] was inactive. Moreover, the call in test [7], in [8], in test [9], in [10], in [11] and in [12] was inactive. Further, the outcome in [13], in test [14], in test [15], in test [16], in test [17] and in test [18] was inactive. Besides, in test [19], the molecule was called inactive.

With `Nc1ccc2c(c1)C(=O)c1ccccc1C2=O`, the molecule was classed as inactive in test [1], in test [3], in test [20], in [6], in [9] and in test [11]. Further, the outcome in [12], in test [14], in [15], in test [16] and in test [17] was inactive. In addition, the AC50 in [2] is 12.3 µM (active); in [4] it was 15.5 µM (active); in [7] it was 7.06 µM (active); in test [8], 13.2 µM (active); in [10] it was 27.8 µM (active); in [13] it was 4.66 µM (active). The AC50 in test [19] is 6.08 µM (active).
